Bioassay records as filed in PubChem BioAssay.
This is a sample that favours compounds with a hit; in the whole collection about 12% have one here.
Sfp PPTase inh: inhibitors of Bacillus subtilis Sfp phosphopantetheinyl transferase | Potency, µM, for the others: largest response in the series, negative = inhibition, actives largely listed as inhibitors | 310,000 compounds, 3.5% hits | Biochemical Sfp PPTase activity, qHTS | AID 1490;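 note: the enzyme is Sfp with the accession as filed and its product quenches rhodamine fluorescence; 0% = enzyme reaction without inhibitor and -100% = no enzyme wells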
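Buffer: 50 mM Hepes-Na pH 7.6, 10 mM MgCl2, 0.01% Nonidet P-40, 0.01% BSA. Enzyme 15 nM, pre-exposed to compound 15 min; substrates then added and fluorescence change tracked over 30 min.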
HP1b binding inh: inhibitors of HP1-beta chromodomain binding to methylated histone tails. P83916. AlphaScreen HP1-beta / biotin-H3K9me3 peptide binding. Potency, µM (series often up to 114 µM), inactives show top-dose activity change, negative = inhibition, actives largely listed as inhibitors. 390,000 compounds, 0.56% hits. AID 540317; note: nearly all actives have a fitted effect of over 70% in size
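Compound inhibition of the preformed complex between 50 nM HP1-beta and 50 nM biotinylated H3K9me3 peptide was read by AlphaScreen. Buffer was PBS pH 7.4 with 0.01% Tween-20. Incubations ran 30 min at room temperature, with 10 ug/mL donor/acceptor beads.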
BAZ2B inh: blocks human BAZ2B. Q9UIF8. AlphaScreen BAZ2B-H3K14Ac peptide displacement. Potency, µM (doses to about 114 µM), for the others: at the top dose activity change, negative = inhibition, hits mostly inhibitors. 360,000 compounds, 4.4% hits. AID 504333; note: % is set by controls: 0 for no effect and ±100 for the full control effect; nearly all actives have a fitted effect of over 60% in size
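Complex of BAZ2B and biotin-H3K14Ac (50 nM apiece) forms over 30 min at RT, then faces library compounds up to 110 uM for another 30 min; AlphaScreen beads added, 20 min dark incubation, luminescence read.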
G9a inh: G9a (human) methyltransferase inhibition; AID 504332; G9a H3K9 monomethylation, AlphaScreen, 2 h; Q96KQ7; 350,000 compounds, 8.8% hits; Potency, µM (doses to about 102 µM), for the others: at the highest dose activity, negative = inhibition, usual class: inhibitors; note: % is set by controls: 0 for no effect and ±100 for the full control effect; nearly all actives have a fitted effect of over 75% in size
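Using a bead-based AlphaScreen, monomethylated H3K9 product from 2 h room-temperature reactions (G9a 20 nM, peptide 500 nM, SAM 20 uM) was detected with 0.5 ug/mL rabbit anti-H3K9me1 antibody.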
L3MBTL1 inh: inhibitors of human L3MBTL1; Q9Y468; AlphaScreen L3MBTL1–H3K9me1 peptide binding; Potency, µM (highest dose often 57.1 µM), inactives show top-dose activity, negative = inhibition, usual class: inhibitors; 230,000 compounds, 0.66% hits; note: % is set by controls: 0 for no effect and ±100 for the full control effect; nearly all actives have a fitted effect of over 60% in size
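First, the protein-peptide complex forms for 30 min at room temperature (L3MBTL1 50 nM, biotinylated H3K9me1 peptide 75 nM). Next, compounds are pin-transferred and incubated 30 min. Finally, AlphaScreen beads are added and read after 30 min.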
JMJD2A Tudor: blocks the human JMJD2A Tudor domain. O75164. AlphaScreen JMJD2A-Tudor / H3K4me3 peptide binding. Potency, µM (titrated, usually from 114 µM), without a hit: at the highest dose activity change, negative = inhibition, most hits filed as inhibitors. 390,000 compounds, 4.4% hits; note: % is set by controls: 0 for no effect and ±100 for the full control effect; nearly all actives have a fitted effect of over 50% in size
Numbers without * were called inactive; [ ] = another dose, or the depositor's remark. Calls come from the whole dose curve; as a rule, active = well fitted curve in the direction sought with a large enough effect; inconclusive = small, poorly fitted or top-dose-only effect, or another doubt; inactive = no such curve, though single readings can be large; an effect the other way counts as inactive or inconclusive. Potency is the fitted concentration of half-maximal effect.

For CC(C)(C)C(=O)C(Oc1ccc(Cl)cc1)n1ccnc1 (configuration not stated) the results were Sfp PPTase inh 12% and G9a inh 3%[59 µM].
`CC1=NN(c2ccc(Cl)cc2)C(=O)C1C(c1ccccc1O)c1c(C)[nH]n(-c2ccc(Cl)cc2)c1=O` (configuration not stated) gave Sfp PPTase inh 30%, HP1b binding inh inconclusive, BAZ2B inh 35µM*, G9a inh 4µM*, L3MBTL1 inh -13% and JMJD2A Tudor 56µM*.
Screening Cc1oc2c(cc(NS(=O)(=O)c3ccc(Br)cc3)c3ccccc32)c1C(=O)OCc1ccccc1 returned HP1b binding inh -10%, BAZ2B inh -5%, G9a inh -11%[59 µM] and JMJD2A Tudor -27%.
CCn1c(SCC(=O)N/N=C/c2cccs2)nc2ccccc21 was read as Sfp PPTase inh -6%, HP1b binding inh 30%, BAZ2B inh 6%, G9a inh -5%[59 µM], L3MBTL1 inh 2% and JMJD2A Tudor -22%.
Screening CCCOc1ccc(C2c3c(-c4ccccc4O)n[nH]c3C(=O)N2CCCOCC)cc1OCC (configuration not stated) returned HP1b binding inh 6%, BAZ2B inh -3%, G9a inh -20%[59 µM] and JMJD2A Tudor inconclusive.
Screening CN(CC(=O)N1CCN(Cc2ccccc2)CC1)S(=O)(=O)c1ccc(F)cc1 returned Sfp PPTase inh 1%, HP1b binding inh 19%, BAZ2B inh 6% and JMJD2A Tudor -13%.
CCOc1ccc(CCNC(=O)CN2C(=O)COc3ccc(S(=O)(=O)N4CCCC4)cc32)cc1 was read as HP1b binding inh 37%, BAZ2B inh inconclusive, G9a inh 9%[59 µM] and JMJD2A Tudor -3%.
CC1=NN(c2ccccc2)C(=O)/C1=C\c1c(C)[nH]n(-c2ccccc2)c1=O was read as Sfp PPTase inh 5%, HP1b binding inh -10%, BAZ2B inh -35%, G9a inh inconclusive, L3MBTL1 inh -15% and JMJD2A Tudor inconclusive.
`O=C(NNS(=O)(=O)c1ccc(F)cc1)c1cccc(O)c1` gave Sfp PPTase inh 0%, HP1b binding inh 12%, BAZ2B inh 8%, L3MBTL1 inh 0% and JMJD2A Tudor 25µM*.
`COc1ccc(OC)c(Nc2nc(-c3cccs3)cs2)c1` gave Sfp PPTase inh -11%, HP1b binding inh -27%, BAZ2B inh inconclusive, G9a inh inconclusive, L3MBTL1 inh -4% and JMJD2A Tudor inconclusive.
For COc1ccc(S(=O)(=O)Nc2cc(SCC(=O)O)c(O)c3ccccc23)cc1 the results were Sfp PPTase inh 7.1µM*, HP1b binding inh 13µM*, BAZ2B inh 40µM*, G9a inh 2µM* and JMJD2A Tudor 20µM*.
`Cc1ccc(CNC(=O)c2cnc3c(-c4ccc(F)cc4)c(C)nn3c2C)o1` gave HP1b binding inh 55%, BAZ2B inh 2%, G9a inh 10%[59 µM] and JMJD2A Tudor -4%.
`COc1cccc(C(=O)NCCS(=O)(=O)N(C)C2CCCCC2)c1` gave HP1b binding inh 19%, BAZ2B inh -6%, G9a inh 22µM*, L3MBTL1 inh 7% and JMJD2A Tudor -9%.
Screening CC1(C)CC(=O)C2=C(C1)N(c1cccc(O)c1)C1=C(C2)C(=O)CC(C)(C)C1 returned Sfp PPTase inh 10µM*, HP1b binding inh 56%, BAZ2B inh inconclusive, G9a inh 2.2µM* and JMJD2A Tudor 8%.
`CCOc1c(Br)cc(C(N)=O)cc1OC` gave Sfp PPTase inh 3%, HP1b binding inh -18%, BAZ2B inh -11%, G9a inh -2%, L3MBTL1 inh -6% and JMJD2A Tudor 56µM*.
`COc1ccc(-c2cc(C(F)F)nn2-c2ccc(S(N)(=O)=O)cc2)cc1F` gave Sfp PPTase inh 16% and G9a inh -33%[2.33 µM].
For Cc1cccc(-n2cc[nH]c2=S)c1 the results were Sfp PPTase inh 56µM*, HP1b binding inh 11%, BAZ2B inh -1%, G9a inh 2.8µM*, L3MBTL1 inh 0% and JMJD2A Tudor 5.6µM*.
`CCN(CC)C(=O)CS(=O)(=O)CC(=O)Nc1cc(OCCOC)c(Cl)cc1Cl` gave Sfp PPTase inh 13%, HP1b binding inh 8%, BAZ2B inh 4%, G9a inh 50µM*, L3MBTL1 inh 6% and JMJD2A Tudor -3%.
Cc1cc2n(n1)SC(Nc1ccccc1)N2 (configuration not stated) was read as Sfp PPTase inh -22%, HP1b binding inh inconclusive, BAZ2B inh -33%, G9a inh 1.8µM*, L3MBTL1 inh 1% and JMJD2A Tudor 7.9µM*.
`Cc1ccc(C)c(NNC(=O)C(=O)NNc2cc(C)ccc2C)c1` gave Sfp PPTase inh 15%, HP1b binding inh 13%, BAZ2B inh -35%, G9a inh 28µM*, L3MBTL1 inh -6% and JMJD2A Tudor inconclusive.
COc1ccc(CN(CCC#N)C(=S)NC(=O)c2ccccc2)cc1 was read as Sfp PPTase inh -5%, HP1b binding inh 20%, BAZ2B inh -35%, G9a inh 40µM*, L3MBTL1 inh -8% and JMJD2A Tudor -32%.
Screening CC(=O)Nc1ccc(S(=O)(=O)Nc2nc3ccc([N+](=O)[O-])cc3s2)cc1 returned Sfp PPTase inh 14%, HP1b binding inh 30%, BAZ2B inh 15%, G9a inh 45µM*, L3MBTL1 inh 15% and JMJD2A Tudor -5%[11.4 µM].
`COC(=O)c1cnc(NNC(=O)c2ccc([N+](=O)[O-])cc2)nc1C(F)(F)F` gave Sfp PPTase inh 11%, HP1b binding inh 10%, BAZ2B inh 3%, G9a inh 2%, L3MBTL1 inh -7% and JMJD2A Tudor -22%.
`COC1=C[C@@H](C)C2CC3OC(=O)C[C@H]4C(C)=C(OC)C(=O)C([C@@]2(C)C1=O)[C@@]34C` (some centres not stated) gave Sfp PPTase inh 10%.
`Cc1ccccc1NC(=S)/C(=C(\[O-])c1cc(C)n(Cc2ccccc2Cl)c1C)[n+]1ccccc1` gave Sfp PPTase inh -6%, HP1b binding inh inconclusive, BAZ2B inh 40µM*, G9a inh 50µM* and JMJD2A Tudor 35µM*.
Screening Cc1ccn2c(NC(=O)c3ccco3)c(-c3ccccc3)nc2c1 returned Sfp PPTase inh 12%, HP1b binding inh 13%, BAZ2B inh 9%, G9a inh -17%[59 µM], L3MBTL1 inh 0% and JMJD2A Tudor -20%.
CSc1nnc(-c2ccccc2)c(-c2ccccc2)n1 was read as Sfp PPTase inh 7%, HP1b binding inh 46%, BAZ2B inh -1%, G9a inh 65%[59 µM], L3MBTL1 inh 1% and JMJD2A Tudor 23%.
